Assay [1] in a line: S16 Schwann cell PMP22 intronic element firefly luciferase assay (AID 624032). Further: nearly all actives have a fitted effect of over 30% in size. As to conditions: S16 rat Schwann cells, PMP22 element FLuc, 24 h; series mostly up to 25.7 µM. A digest of the protocol:
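Luciferase reporter of PMP22 intronic-element expression in stably transfected S16 rat Schwann cells, read by ONE-Glo luminescence after 24 h compound exposure at 37 C. Activity scaled between DMSO (0%) and positive-control PTC124; concentration-effect curves quality-classified.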

Assay [2] can be described thus: S16 Schwann cell PMP22 intronic element beta-lactamase assay (AID 624044; calls by dose curve; further: nearly all actives have a fitted effect of over 15% in size). As to conditions: S16 rat Schwann cells, PMP22 element beta-lactamase FRET, 24 h; series mostly up to 17.1 µM. An outline of the steps:
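Rat S16 Schwann cells with beta-Lac driven by a PMP22 intronic element, compound-treated 24 h at 37 °C. LiveBLAzer FRET B/G read: 460 nm normalized to potassium clavulanate vs DMSO; 535 nm FRET as viability; concentration-effect curves classified.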

A further assay concerns 7G8. Description: qHTS profiling for inhibitors of Plasmodium falciparum proliferation (AID 504749). Further: nearly all actives have a fitted effect of over 60% in size. Further: potency means the concentration at half of the fitted maximal effect. The conditions noted are these: P. falciparum in erythrocytes, SYBR Green DNA, 72 h; series mostly up to 12.8 µM. An outline of the steps:
(§1)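 Infected RBCs, 0.3% parasitemia/2.5% Hct final; cpd 72 h, 37 C, 5% CO2; lysis buffer with saponin/triton/SYBR Green I, o/n RT dark; FI 485/535; norm. to artemisinin (0.29 uM) and DMSO.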
Background: In qHTS, concentration-response curves come from the screen itself.

A further assay relates to CP215. The description is as above. As to conditions: P. falciparum in erythrocytes, SYBR Green DNA, 72 h; series mostly up to 12.8 µM. A digest of the protocol:
as §1

Another assay relates to CP237. The description is as above. As to conditions: P. falciparum in erythrocytes, SYBR Green DNA, 72 h; series mostly up to 12.8 µM. An outline of the steps:
as §1

The next assay has as its system CP266. The assay is described as above. The conditions noted are these: P. falciparum in erythrocytes, SYBR Green DNA, 72 h; series mostly up to 12.8 µM. An outline of the steps: as §1
In the next assay the test system is CP269. The description is as above. As to conditions: P. falciparum in erythrocytes, SYBR Green DNA, 72 h; series mostly up to 12.8 µM. A digest of the protocol: as §1
The subject of a further assay is CP297. The description is as above. The conditions noted are these: P. falciparum in erythrocytes, SYBR Green DNA, 72 h; series mostly up to 12.8 µM. An outline of the steps: as §1
The test system of a further assay is CP315. Described as above. The conditions noted are these: P. falciparum in erythrocytes, SYBR Green DNA, 72 h; series mostly up to 12.8 µM. An outline of the steps: as §1
The test system of a further assay is CP335. Described as above. As to conditions: P. falciparum in erythrocytes, SYBR Green DNA, 72 h; series mostly up to 12.8 µM. An outline of the steps: as §1
The next assay relates to DIV17. The description is as above. The conditions noted are these: P. falciparum in erythrocytes, SYBR Green DNA, 72 h; series mostly up to 12.8 µM. An outline of the steps: as §1
The test system of the next assay is GB4. The assay is described as above. The conditions noted are these: P. falciparum in erythrocytes, SYBR Green DNA, 72 h; series mostly up to 12.8 µM. An outline of the steps:
as §1

The test system of another assay is P94_40. Described as above. The conditions noted are these: P. falciparum in erythrocytes, SYBR Green DNA, 72 h; series mostly up to 12.8 µM. An outline of the steps: as §1
For the next assay, the system named is PC26. Described as above. As to conditions: P. falciparum in erythrocytes, SYBR Green DNA, 72 h; series mostly up to 12.8 µM. A digest of the protocol: as §1
The next assay relates to W2. The description is as above. As to conditions: P. falciparum in erythrocytes, SYBR Green DNA, 72 h; series mostly up to 12.8 µM. An outline of the steps:
as §1

In assay [3] the target is Cytochrome P450 2C9 (Homo sapiens) (UniProt P11712). Description: qHTS Assay for Inhibitors and Substrates of Cytochrome P450 2C9 (AID 883). Further: nearly all actives have a fitted effect of over 60% in size. Further: potency means the concentration at half of the fitted maximal effect. The conditions noted are these: recombinant CYP2C9, luciferin-H luminescence, 60 min; series mostly up to 25.6 µM. An outline of the steps: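 Inhibition of CYP2C9 is scored as loss of luminescence, with 57uM sulphaphenazole defining 100% inhibition. Substrate Luciferin-H is used at 100uM, equal to its KM; enzyme at 10nM in 25mM KPO4, 60 min at 37C with NADPH regeneration.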

Assay [4] has as its target Cytochrome P450 3A4 (Homo sapiens) (UniProt P08684). Description: qHTS Assay for Activators of Cytochrome P450 3A4 (AID 885). Further: nearly all actives have a fitted effect of over 65% in size. The conditions noted are these: recombinant CYP3A4, Luciferin-PPXE luminescence, 60 min; series mostly up to 57.1 µM. An outline of the steps: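 Human CYP3A4 (20 nM) with Luciferin-PPXE at 25 uM (its KM) in 200 mM KPO4; 10 min compound preincubation, then NADPH regeneration and 60 min reaction at RT. Luciferin read by luminescence; normalized to 57 uM ketoconazole full inhibition.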

Assay [5] deals with Cytochrome P450 2C19 (Homo sapiens) (UniProt P33261). Description: qHTS Assay for Inhibitors and Substrates of Cytochrome P450 2C19 (AID 899). Further: nearly all actives have a fitted effect of over 60% in size. Further: potency means the concentration at half of the fitted maximal effect. The conditions noted are these: recombinant CYP2C19, luciferin-H EGE luminescence; series mostly up to 57.1 µM. A digest of the protocol:
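5nM enzyme + 10uM Luciferin-H EGE (=KM), 50mM KPO4; cpd pin-transferred, 10 min 37C; NADPH regen, 60 min 37C; stopped w/ luciferin detection reagent, 20 min; luminescence. Normalized to 57uM ketoconazole (AC100).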

In assay [6] the target is Cytochrome P450 3A4 (Homo sapiens) (UniProt P08684). The experiment in a line: qHTS Assay for Inhibitors and Substrates of Cytochrome P450 3A4 (AID 884). Further: nearly all actives have a fitted effect of over 50% in size. As to conditions: recombinant CYP3A4, Luciferin-PPXE luminescence; series mostly up to 57.1 µM. An outline of the steps: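 20 nM human CYP3A4 with 25 uM Luciferin-PPXE (at KM) in 200 mM KPO4, preincubated 10 min with compound; NADPH regeneration started a 60 min RT reaction. Luciferin detected by luminescence, normalized to 57 uM ketoconazole as full inhibition.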

Structures are written as SMILES. Results filed as inconclusive are left out. Active and inactive are the calls of the source. Unless noted, the call rests on the fitted dose curve; in most records, active means well fitted curve in the direction sought with a large enough effect; inconclusive means small, poorly fitted or top-dose-only effect, or another doubt; inactive means no such curve, though single readings can be large; an effect the other way counts as inactive or inconclusive.

Chain of Cytochrome P450 2C9 (Homo sapiens) (P11712 whole entry, looked up): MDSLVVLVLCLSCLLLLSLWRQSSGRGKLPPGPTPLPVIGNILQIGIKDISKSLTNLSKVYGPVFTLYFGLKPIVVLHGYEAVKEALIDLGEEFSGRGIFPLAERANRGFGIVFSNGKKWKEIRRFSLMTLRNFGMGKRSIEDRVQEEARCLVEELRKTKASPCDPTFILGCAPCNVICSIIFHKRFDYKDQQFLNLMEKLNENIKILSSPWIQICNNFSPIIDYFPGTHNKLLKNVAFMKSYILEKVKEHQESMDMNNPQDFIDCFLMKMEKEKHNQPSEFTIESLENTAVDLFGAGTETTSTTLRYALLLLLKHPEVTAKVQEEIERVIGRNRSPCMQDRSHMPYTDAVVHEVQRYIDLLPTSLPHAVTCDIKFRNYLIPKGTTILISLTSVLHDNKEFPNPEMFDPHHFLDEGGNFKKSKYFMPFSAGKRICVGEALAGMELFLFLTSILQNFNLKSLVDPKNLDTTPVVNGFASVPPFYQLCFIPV
Chain of Cytochrome P450 3A4 (Homo sapiens) (P08684 whole entry, looked up): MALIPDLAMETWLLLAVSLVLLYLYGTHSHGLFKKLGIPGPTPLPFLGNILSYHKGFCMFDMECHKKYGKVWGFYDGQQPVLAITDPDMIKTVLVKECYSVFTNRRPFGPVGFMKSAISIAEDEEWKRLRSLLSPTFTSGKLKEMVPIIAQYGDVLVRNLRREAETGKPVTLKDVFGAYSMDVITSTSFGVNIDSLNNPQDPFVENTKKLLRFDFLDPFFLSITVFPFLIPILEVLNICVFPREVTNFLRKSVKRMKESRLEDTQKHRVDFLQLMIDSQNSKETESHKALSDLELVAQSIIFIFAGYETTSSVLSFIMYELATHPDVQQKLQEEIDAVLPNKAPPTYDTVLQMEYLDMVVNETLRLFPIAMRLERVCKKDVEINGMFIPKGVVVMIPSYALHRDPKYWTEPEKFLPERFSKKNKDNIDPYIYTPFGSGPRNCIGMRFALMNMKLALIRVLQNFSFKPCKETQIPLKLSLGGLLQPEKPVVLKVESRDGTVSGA
Chain of Cytochrome P450 2C19 (Homo sapiens) (P33261 whole entry, looked up): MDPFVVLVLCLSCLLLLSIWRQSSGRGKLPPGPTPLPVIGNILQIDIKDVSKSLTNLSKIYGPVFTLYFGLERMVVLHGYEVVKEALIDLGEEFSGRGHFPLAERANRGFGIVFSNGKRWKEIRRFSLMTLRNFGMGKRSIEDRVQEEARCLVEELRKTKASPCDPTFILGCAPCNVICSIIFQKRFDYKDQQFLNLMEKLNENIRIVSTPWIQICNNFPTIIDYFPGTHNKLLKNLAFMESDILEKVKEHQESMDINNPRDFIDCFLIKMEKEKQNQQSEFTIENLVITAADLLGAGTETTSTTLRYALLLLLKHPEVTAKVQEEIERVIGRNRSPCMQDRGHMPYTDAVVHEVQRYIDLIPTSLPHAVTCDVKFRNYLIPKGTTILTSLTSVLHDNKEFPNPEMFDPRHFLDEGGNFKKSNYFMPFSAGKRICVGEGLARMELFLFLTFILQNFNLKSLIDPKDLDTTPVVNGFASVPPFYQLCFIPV

For the molecule `COCC(=O)Nc1c(I)c(C(=O)NC[C@@H](O)CO)c(I)c(C(=O)N(C)C[C@@H](O)CO)c1I`, the Potency result (in [1]; in [2]; in the assay on 7G8; with CP215; in the assay with CP237; in the assay with CP266) was “inactive” each time. The Potency result in the assay on CP269, in the assay on CP297, with CP315, in the assay with CP335, with DIV17 and in the assay on GB4 was “inactive” each time. Besides, the Potency entry with P94_40, with PC26 and in the assay with W2 was “inactive” in each case.

As for `CCOC(=O)C1=C(C)NC(C)=C(C(=O)OC)[C@@H]1c1cccc([N+](=O)[O-])c1`, the Potency in [3] is 0.316 µM (active); in assay [5], 0.126 µM (active). Further, in [4], the Potency entry is “inactive”.

As for `CCCC[C@H](CC)CN1CN(C[C@@H](CC)CCCC)CC(C)(N)C1`, the Potency entry (in [2]; with CP215; in the assay on CP266; in the assay on CP269; in the assay on CP297; in the assay with CP315) was “inactive” in each case. Moreover, the Potency result in the assay with CP335, in the assay on DIV17, in the assay on GB4, in the assay on P94_40 and in the assay with PC26 was “inactive” throughout.

Regarding `CC[C@H](CO)NCCN[C@@H](CC)CO`, the Potency result (in assay [3]; in [1]; in assay [2]; in the assay with 7G8; in the assay on CP215; with CP237) was “inactive” in each case. Also, the Potency result in the assay on CP266, with CP269, in the assay on CP297, in the assay with CP315, in the assay on CP335 and in the assay with DIV17 was “inactive” throughout. Moreover, the Potency entry in the assay on GB4, in the assay on P94_40, in the assay on PC26 and in the assay with W2 was “inactive” each time.

Regarding `NC(=O)c1cc[n+](CC2=C(C(=O)[O-])N3C(=O)[C@@H](NC(=O)Cc4cccs4)[C@@H]3SC2)cc1`, the Potency result (in [1]; in assay [2]; with CP215; with CP237; in the assay with CP266; with CP269) was “inactive” in each case. In addition, the Potency entry in the assay with CP297, in the assay with CP315, in the assay on CP335, in the assay with DIV17, in the assay on GB4 and in the assay with P94_40 was “inactive” each time. For the same molecule, the Potency entry in the assay with PC26 and with W2 was “inactive” each time.

For the molecule `NC(=O)c1ccc[n+]([C@@H]2O[C@H](COP(=O)([O-])OP(=O)(O)OC[C@H]3O[C@@H](n4cnc5c(N)ncnc54)[C@@H](O)[C@@H]3O)[C@@H](O)[C@@H]2O)c1`, the Potency entry (in assay [3]; in [6]; in [5]; in [1]; in [2]; in the assay with 7G8) was “inactive” throughout. Besides, the Potency entry with CP215, in the assay on CP237, in the assay on CP266, with CP269, in the assay on CP297 and in the assay on CP315 was “inactive” each time. Moreover, the Potency entry with CP335, in the assay with DIV17, in the assay with GB4, with P94_40 and in the assay on W2 was “inactive” each time.

As to `NS(=O)(=O)c1cc2c(cc1Cl)N[C@@H](CC1CCCC1)NS2(=O)=O`, the Potency entry (in [3]; in assay [1]; in the assay on 7G8; in the assay with CP215; with CP237; in the assay with CP266) was “inactive” in each case. The Potency entry with CP269, with CP297, in the assay on CP315, in the assay on CP335, in the assay on DIV17 and with GB4 was “inactive” in each case. Further, the Potency result with P94_40, in the assay on PC26 and in the assay on W2 was “inactive” throughout.

Take `CCC(=O)O[C@@]1(C(=O)SCF)[C@@H](C)C[C@H]2[C@@H]3C[C@@H](F)C4=CC(=O)C=C[C@@]4(C)[C@]3(F)[C@@H](O)C[C@]21C`: the Potency result (in assay [1]; in assay [2]; in the assay with CP215; in the assay with CP266; in the assay with CP297; in the assay on CP315) was “inactive” throughout. Moreover, the Potency in the assay with 7G8 was 2.82 µM (active); with W2, 3.22 µM (active).

In the case of `CC(=O)OCC(=O)[C@@]1(O)CC[C@@H]2[C@H]3CCC4=CC(=O)C=C[C@]4(C)[C@]3(F)[C@@H](O)C[C@@]21C`, the Potency entry (in assay [1]; in [2]; in the assay with 7G8; with CP215; in the assay with CP237; in the assay with CP266) was “inactive” in each case. Also, the Potency result in the assay on CP269, in the assay with CP297, with CP315, with CP335, in the assay with DIV17 and in the assay on GB4 was “inactive” throughout. Besides, the Potency entry in the assay on PC26 and in the assay on W2 was “inactive” each time.

`NS(=O)(=O)c1cc2c(cc1Cl)N[C@@H](C(Cl)Cl)NS2(=O)=O`: the Potency entry (in assay [1]; in the assay on 7G8; with CP215; in the assay on CP237; in the assay on CP266; in the assay with CP269) was “inactive” in each case. The Potency entry with CP297, in the assay with CP315, in the assay on CP335, with DIV17, with GB4 and with P94_40 was “inactive” throughout. Also, in the assay with PC26, the Potency entry is “inactive”.

For the molecule `C[C@@]12C=CC(=O)C=C1CC[C@@H]1[C@@H]2[C@H](O)C[C@]2(C)[C@@H]1CC[C@]2(O)C(=O)CO`, in [5], the Potency entry was “inactive”.

On to `Cc1ccc(S(=O)(=O)NC(=O)NN2C[C@H]3CCC[C@@H]3C2)cc1`, for which the Potency result (in assay [1]; in assay [2]; in the assay on 7G8; in the assay with CP215; with CP237; in the assay on CP266) was “inactive” throughout. The Potency entry in the assay with CP269, in the assay with CP297, with CP315, with CP335, with DIV17 and in the assay with GB4 was “inactive” throughout. Besides, the Potency entry in the assay on P94_40, in the assay on PC26 and in the assay with W2 was “inactive” each time.

Take `Cc1c(C)c2c(c(C)c1O)CC[C@@](C)(C(=O)O)O2`: the Potency result in assay [4] was “inactive”.

For `NS(=O)(=O)c1cc2c(cc1C(F)(F)F)N[C@H](Cc1ccccc1)NS2(=O)=O`, the Potency entry (in assay [4]; in the assay with 7G8; in the assay with CP215; in the assay with CP237; in the assay on CP266; in the assay with CP269) was “inactive” each time. Also, the Potency entry in the assay on CP297, with CP315, in the assay on CP335, in the assay with DIV17, in the assay on GB4 and with P94_40 was “inactive” each time. Also, the Potency entry in the assay with PC26 and with W2 was “inactive” throughout.

Turning to `CCC[C@@H]1O[C@@H]2C[C@@H]3[C@H]4CCC5=CC(=O)C=C[C@@]5(C)[C@H]4[C@H](O)C[C@@]3(C)[C@@]2(C(=O)CO)O1`, the Potency entry in [2] was “inactive”. Further, the Potency is 4.47 µM (active) in the assay on 7G8; 15.1 µM (active) in the assay on CP215; 12 µM (active) in the assay on CP297; 10.7 µM (active) with CP335; 11.2 µM (active) in the assay with P94_40; 7.57 µM (active) in the assay on PC26. Moreover, in the assay on W2, the Potency is 6.01 µM (active).

Values taken from PubChem BioAssay (NCATS).
